Reference: PubChem BioAssay AID1347416 (National Center for Advancing Translational Sciences (NCATS), 2020)
The campaign covered roughly 4,100 compounds. About 1,600 (39%) were called active. About 25% were inconclusive and are not listed. Calls come from the whole dose curve; as a rule, active = well fitted inhibition curve with a large enough effect; inconclusive = small, poorly fitted or top-dose-only effect; inactive = no such curve, though single readings can be large or run the other way. Some of the results follow.

Test: qHTS Validation assay for Inhibitors of Plasmodium falciparum Dd2 growth in vitro; note: nearly all actives have a fitted effect of over 70% in size
Conditions: P. falciparum Dd2 in RBCs, SYBR Green growth, 72 h; series mostly up to 28.7 µM; activity change, negative = inhibition: at the top concentration
Text: Malaria, a parasitic disease spread to humans through the bite of a Plasmodium infected Anopheles mosquito, continues to be a global health burden affecting millions of people, with an estimated 228 million cases and 405,000 deaths in 2018. Concerns about safety and limitations of current antimalarial treatments strongly emphasize the need to develop new therapeutic options. The scarce number of chemotypes and validated drug targets with efficacy against the liver stage, have hindered development of new antimalarials. To address this, a chemoprophylactic drug discovery effort was conducted through a combined phenotypic high-throughput asexual blood stage and liver stage screen, providing a robust foundation to identify liver-stage active lead chemotypes. Compounds were initially screened against Plasmodium falciparum Dd2 strain parasites using a in vitro SYBRGreen-1 based 72 hr proliferation assay to identify novel chemotypes to advance to liver stage assays. NIH/NCATS Early Translation Branch Assay Submitter (PI): Anton Simeonov Ph.D.
[…] Assay Protocol: PROTOCOL TABLE (as described by Inglese et al., 2007) SEQUENCE No. (e.g., 1, 2, 3, etc.); PARAMETER (e.g., Cells, Incubation, Reagent, etc.); VALUE; DESCRIPTION SEQUENCE, Parameter, Description 1; Reagent; 3 uL complete malaria growth medium, 1536 TC treated Black clear bottom plate 2; Controls; 23 nL positive control artesunate (300 nM final) to column 1; Neutral control DMSO to columns 2-4 3; Compound; 23 nL of compounds in dose response concentration (29 uM to 0.5 nM final) 4; Reagent; 5 uL malaria infected red blood cells (2.5% hematocrit final, 0.3% parasitemia 5; Time; 72 hours at 37C (5% O2, 5% CO2, 90% N2; 95% Rh) 6; Reagent; 2 uL lysis buffer/SYBRGreen-1, 25 sec shake immediately following dispense 7; Time; ~16 hours at 37C (5% O2, 5% CO2, 90% N2; 95% Rh) 8; Detector; EnVision (PerkinElmer) bottom read at 485/14nm excitation and 535/25 nm emission NOTES (numbers refer to sequence above): 1; Complete Malaria Growth Media: 1X RPMI-1640 w/L-glutamine, 5.5g/L Albumax II, 367 uM Hypoxanthine, 25 mM HEPES, 0.25% Sodium Bicarbonate, 35 uM Gentamicin sulfate 2; Controls were added using the Kalypsis Pintool (Wako USA) equipped with 1536 pinhead 3; Compounds were added in a 7-point, titration with a high final concentration of 29 uM by Pintool from seven inter-plate titrations of library plates and two DMSO control plates at the beginning and end (see Yasgar et al., 2008). 4; Red blood cells infected with Plasmodium falciparum Dd2 parasites were used. 6; Lysis buffer: 20 mM Tris-HCl, 10 mM EDTA, 0.16% Saponin, 1.6% Triton-X, 10X SYBR Green. REFERENCE: Inglese J, Shamu CE, Guy RK. 2007. Reporting data from high-throughput screening of small-molecule libraries. Nat Chem Biol. doi:10.1038/nchembio0807-438 Yasgar A, Shinn P, Jadhav A, Auld D, Michael S, Zheng W, Austin CP, Inglese J, Simeonov A. 2008. Compound Management for Quantitative High-Throughput Screening. J Lab Autom 13:79-89. doi:10.1016/j.jala.2007.12.004
% is set by controls: 0 for no effect and ±100 for the full control effect; potency is the fitted concentration of half-maximal effect.

Potency, active:
O=C(c1cccc(Cl)c1)N1CCC(c2nc3c(nnn3Cc3ccc(F)cc3F)c(=O)[nH]2)CC1 5.96 µM, CCC(C)c1ccc(O)c(NC(=O)c2cncc(Br)c2)c1 (centres undefined) 2.99 µM, Cc1sc2nc(-c3ccccn3)[nH]c(=O)c2c1-c1ccccc1 13.3 µM, Cc1ccc(-c2c(C(=O)N/N=C/c3cccc(Cl)c3)nnn2-c2nonc2N)cc1 0.237 µM, CC(C)CCN1CCC(N2CCN(S(=O)(=O)c3ccc4c(c3)CCCC4)CC2)C1=O (centres undefined) 9.44 µM, Cc1ccc(S(=O)(=O)Nc2ccc(-c3cn4ccc(C)cc4n3)cc2)cc1 6.68 µM, COc1ccccc1N1CCN(CCCNC(=O)c2cnn(-c3ccccc3Cl)c2C2CCN(C(=O)OC(C)(C)C)CC2)CC1 2.37 µM, c1ccc(-c2nc(N3CCCCCC3)c3ccccc3n2)nc1 1.68 µM, Cc1nccn1CC(O)Cn1c2ccccc2c2ccccc21 (centres undefined) 8.41 µM, Cc1nn2c(c1-c1ccccc1C(C)C)N(CCC(C)C)CCC2 2.17 µM, CC1C(=O)C(C)C(c2cc(Cl)ccc2O)NC1c1cc(Cl)ccc1O (centres undefined) 6.68 µM, Cc1cc(C(=O)CN2C(=O)NC(C)(c3cccc(Br)c3)C2=O)c(C)n1Cc1ccco1 (centres undefined) 13.3 µM, CC1(c2ccccc2)N(Cc2ccccc2)C(=O)OC12CCN(Cc1cccc(O)c1)CC2 (centres undefined) 8.41 µM, Fc1ccc(-c2ccc3ncc(Nc4ccnc(N5CCOCC5)c4)n3n2)cc1 1.72 µM, COc1ccc2c(c1)C1(Nc3ccccc3-c3nc4ccccc4n31)C(=O)N2 (centres undefined) 0.596 µM, Cc1nn2c(c1-c1ccccc1-c1ccccc1)N(Cc1ccc(O)cc1)CCC2 0.485 µM

Activity change, negative = inhibition, inactive:
COCCN(CC1CCCO1)c1nc(CCN)nc2ccccc12 (centres undefined) 52.7%, Cc1cccc(NC(=O)Cn2cnc(S(=O)(=O)N3CCCC3)c2)c1C -9.65%, O=C(Nc1nc2c(F)cccc2s1)c1ccc(S(=O)(=O)N2CCCc3ccccc32)cc1 23.7%, CCc1ccc(CN(Cc2ccco2)C(=O)c2cc(-c3ccc(Cl)cc3)on2)cc1 72.8%, CC(C)CNC(=O)c1ccc2c(c1)NC(C)(CNc1ccccc1)CO2 (centres undefined) 12.1% [at 43.1 µM], CCc1cccc(NC(=O)C(Cc2ccccc2)NS(=O)(=O)c2ccc3c(c2)oc(=O)n3C)c1 (centres undefined) 5.42%, O=C(NCc1ccc(Cl)cc1)C1CCN(S(=O)(=O)c2cccc3nonc23)CC1 72.7%, CCCN(CC1CCOC1)C(=O)c1ccc(F)c(Cl)c1 (centres undefined) 4.66%, COc1cccc(CNC(=O)CN2C(=O)NC3(CCC(C(C)(C)C)CC3)C2=O)c1 (centres undefined) -13.8%, COc1ccccc1C(=O)NCc1nnc2c(-c3nc(C4CC4)no3)cccn12 -6.9%, CNC(=O)c1cnc2c(c1)N(C(=O)Cc1ccc(C(C)C)cc1)CCC2 23.4% [at 43.1 µM], Cc1ccc(NC(=O)c2cc3n(n2)CC(c2ccc(Cl)cc2)OC3)cc1 (centres undefined) 3.18%, C#CCN(C)Cc1nc(C2(O)CCN(C(C)=O)CC2)cs1 10.6% [at 43.1 µM], CCOC(=O)C1(Cc2ccccc2C(F)(F)F)CCNCC1 -24%, Cc1ccc(CNC(=O)CN2CCN(Cc3ccc(F)cc3Cl)C2=O)cc1 24.2%, O=C(CCC1CCCC1)N1CC(c2nnc(-c3ccncc3)o2)C2(CCOCC2)C1 (centres undefined) 10.2%, CCCC(=O)N=C1SC2CS(=O)(=O)CC2N1c1ccc(CC)cc1 (centres undefined) 36.5%, CN(C)C(=O)C1CN(C(=O)NC2CCCCC2)CC12CCOCC2 (centres undefined) 13.2%
